{"source": "PubChem BioAssay (Tox21)", "note": "Records with an inconclusive call do not appear. Where a call stands in place of a potency, no number is given. A number with no mark means an inactive call. Calls of active or inactive are those of the source. Unless noted, the call rests on the fitted dose curve; in most records, active means well fitted cell-killing curve with a large enough effect in the repeat runs; inconclusive means weak or mixed curves, or effect the other way; inactive means no such curve, though single readings can be large or run the other way.", "data": [{"biological_target": "Peroxisome proliferator-activated receptor gamma (Homo sapiens) (UniProt P37231)", "sequence (P37231 whole entry, looked up)": "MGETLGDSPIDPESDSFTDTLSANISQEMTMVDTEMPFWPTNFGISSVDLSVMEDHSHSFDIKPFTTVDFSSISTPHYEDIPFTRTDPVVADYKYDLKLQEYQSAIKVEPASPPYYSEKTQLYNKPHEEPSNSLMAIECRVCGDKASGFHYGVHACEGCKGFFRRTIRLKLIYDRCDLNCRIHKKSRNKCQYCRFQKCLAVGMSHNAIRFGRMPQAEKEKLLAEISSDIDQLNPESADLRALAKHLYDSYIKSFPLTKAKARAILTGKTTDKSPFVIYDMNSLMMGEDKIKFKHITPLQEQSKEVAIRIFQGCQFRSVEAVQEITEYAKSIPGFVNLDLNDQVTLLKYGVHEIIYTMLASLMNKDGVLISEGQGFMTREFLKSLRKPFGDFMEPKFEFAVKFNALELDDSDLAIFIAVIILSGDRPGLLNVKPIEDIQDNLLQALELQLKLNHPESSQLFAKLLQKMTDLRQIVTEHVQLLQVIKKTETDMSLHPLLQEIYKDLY", "assay": "qHTS assay to identify small molecule antagonists of the peroxisome proliferator-activated receptor gamma (PPARg) signaling pathway (AID 743191; calls by dose curve; further: nearly all actives have a fitted effect of over 30% in size)", "conditions": "HEK293H PPARg-UAS-bla, beta-lactamase ratio, antagonist, 17 h; series mostly up to 62.6 µM", "outline": "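GeneBLAzer PPARg UAS-bla HEK293H cells carrying a UAS-driven beta-lactamase reporter were plated at 3000 cells/well, preincubated 5 h at 37C, then given compound for 17 h at 37C; LiveBLAzer B/G FRET substrate was read after 1 h at room temperature.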", "values": [{"smiles": "CC(=O)c1ccc[nH]1", "Potency": "inactive"}, {"smiles": "COc1ccc(C2C(=O)c3ccccc3C2=O)cc1", "Potency": "inactive"}, {"smiles": "O=C(O)c1cc(Cl)cc(Cl)c1O", "Potency": "inactive"}, {"smiles": "COc1ccc(-c2cc(=S)ss2)cc1", "Potency": "inactive"}, {"smiles": "O=C(c1ccccc1)c1ccc(O)cc1", "Potency": "inactive"}, {"smiles": "O=C(Oc1ccccc1)c1ccc2ccccc2c1O", "Potency": "inactive"}, {"smiles": "CC12CC3CC(C)(C1)CC(N)(C3)C2", "Potency": "inactive"}, {"smiles": "Cc1ccc(NC(=O)N(C)C)cc1NC(=O)N(C)C", "Potency": "inactive"}, {"smiles": "O=S(=O)(Cl)c1c(Cl)cccc1Cl", "Potency": "inactive"}, {"smiles": "CCOC(=O)c1c(N)sc2c1CCN(Cc1ccccc1)C2", "Potency": "inactive"}, {"smiles": "COc1ccc(-n2nc(C(F)F)cc2-c2ccc(S(C)=O)cc2)cc1", "note": "(stereo unspecified)", "Potency": "inactive"}, {"smiles": "FC(F)(F)C(F)(F)C(F)(F)C(F)(F)CCI", "Potency": "inactive"}, {"smiles": "CCN(Cc1cccc(S(=O)(=O)O)c1)c1ccc(C(=C2C=CC(=[N+](CC)Cc3cccc(S(=O)(=O)O)c3)C=C2)c2ccc(O)cc2S(=O)(=O)[O-])cc1", "Potency": "inactive"}, {"smiles": "CC(C)(C(=O)c1cccnc1)c1cccnc1", "Potency": "inactive"}, {"smiles": "COc1ccc(C(=O)NCc2ccc(OCCN(C)C)cc2)cc1OC", "Potency": "inactive"}, {"smiles": "CC1C(C)(C)C2=C(C(=O)CCC2)C1(C)C", "note": "(stereo unspecified)", "Potency": "inactive"}, {"smiles": "CC(CCc1ccc(O)cc1)NCCc1ccc(O)c(O)c1", "note": "(stereo unspecified)", "Potency": "inactive"}, {"smiles": "COc1cc(NC(C)CCCN)c2ncccc2c1", "note": "(stereo unspecified)", "Potency": "inactive"}]}, {"system": "not listed separately", "assay": "qHTS assay to identify small molecule antagonists of the peroxisome proliferator-activated receptor gamma (PPARg) signaling pathway - cell viability counter screen (AID 743194); further: nearly all actives have a fitted effect of over 55% in size; further: potency means the concentration at half of the fitted maximal effect", "conditions": "PPARg-bla HEK293H viability, CellTiter-Glo luminescence, 17 h, co-treated with 50 nM rosiglitazone; series mostly up to 62.6 µM", "outline": "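PPARg-UAS-bla HEK293H cells were plated, rested 5 h at 37 C, then treated with compounds plus rosiglitazone (50 nM final) for 17 h at 37 C; viability was then read by CellTiter-Glo luminescence after 30 min at room temperature.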", "values": [{"smiles": "CC(=O)c1ccc[nH]1", "Potency": "inactive"}, {"smiles": "CCO[Si](C)(CCCOCC1CO1)OCC", "note": "(stereo unspecified)", "Potency": "inactive"}, {"smiles": "O=C(O)c1cc(Cl)cc(Cl)c1O", "Potency": "inactive"}, {"smiles": "CCOC(=O)C(C)O", "note": "(stereo unspecified)", "Potency": "inactive"}, {"smiles": "COc1ccc(-c2cc(=S)ss2)cc1", "Potency": "inactive"}, {"smiles": "O=C(c1ccccc1)c1ccc(O)cc1", "Potency": "inactive"}, {"smiles": "CC12CC3CC(C)(C1)CC(N)(C3)C2", "Potency": "inactive"}, {"smiles": "NC(=O)c1ccccc1[N+](=O)[O-]", "Potency": "inactive"}, {"smiles": "CCCCCCCCCCCCCC(=O)OCC(O)CO", "note": "(stereo unspecified)", "Potency": "inactive"}, {"smiles": "Cc1ccc(NC(=O)N(C)C)cc1NC(=O)N(C)C", "Potency": "inactive"}, {"smiles": "CC/C=C\\C/C=C\\C/C=C\\CCCCCCCC(=O)OCC", "Potency": "inactive"}, {"smiles": "CO[C@@H]1[C@@H](OC)[C@H](C)[C@@](O)(CC(=O)O)O[C@H]1[C@H](C)[C@H]1O[C@@]2(CC[C@@](C)([C@H]3CC[C@@](C)([C@@H]4O[C@@H]([C@H]5O[C@](C)(O)[C@H](C)C[C@@H]5C)C[C@@H]4OC4C[C@H](OC)[C@@H](OC)[C@H](C)O4)O3)O2)C[C@H](O)[C@H]1C", "note": "(stereo partly specified)", "Potency": "8.41 µM (active)"}, {"smiles": "O=S(=O)(Cl)c1c(Cl)cccc1Cl", "Potency": "inactive"}, {"smiles": "CCOC(=O)c1c(N)sc2c1CCN(Cc1ccccc1)C2", "Potency": "inactive"}, {"smiles": "COc1ccc(-n2nc(C(F)F)cc2-c2ccc(S(C)=O)cc2)cc1", "note": "(stereo unspecified)", "Potency": "inactive"}, {"smiles": "CCOC(=O)c1ccc(NC(=O)CN2CCCCC2)cc1", "Potency": "inactive"}, {"smiles": "CC1=CC[C@@H]2C[C@H]1C2(C)C", "activity change, negative = cytotoxicity": "-33.5% [at 13.2 µM]"}, {"smiles": "CC(=O)OC(C)C[N+](C)(C)C", "note": "(stereo unspecified)", "Potency": "inactive"}, {"smiles": "FC(F)(F)C(F)(F)C(F)(F)C(F)(F)CCI", "Potency": "inactive"}, {"smiles": "CCN(Cc1cccc(S(=O)(=O)O)c1)c1ccc(C(=C2C=CC(=[N+](CC)Cc3cccc(S(=O)(=O)O)c3)C=C2)c2ccc(O)cc2S(=O)(=O)[O-])cc1", "Potency": "inactive"}, {"smiles": "CC(C)(C(=O)c1cccnc1)c1cccnc1", "Potency": "inactive"}, {"smiles": "COc1cc(OC)c2ccc(=O)oc2c1", "Potency": "inactive"}, {"smiles": "CC(C)C(O)C(C)(C)CO", "note": "(stereo unspecified)", "Potency": "inactive"}, {"smiles": "COc1ccc(C(=O)NCc2ccc(OCCN(C)C)cc2)cc1OC", "Potency": "inactive"}, {"smiles": "Cc1cc(CCC(=O)OCCOCCOCCOC(=O)CCc2cc(C)c(O)c(C(C)(C)C)c2)cc(C(C)(C)C)c1O", "Potency": "inactive"}, {"smiles": "CC(CO)(CO)C(=O)O", "Potency": "inactive"}, {"smiles": "CC(C)OC(=O)c1ccccc1C(=O)OC(C)C", "Potency": "inactive"}, {"smiles": "COC(=O)C1=C(C)NC(C)=C(C(=O)OC(C)(C)CN(C)CCC(c2ccccc2)c2ccccc2)C1c1cccc([N+](=O)[O-])c1", "note": "(stereo unspecified)", "Potency": "inactive"}, {"smiles": "CC1C(C)(C)C2=C(C(=O)CCC2)C1(C)C", "note": "(stereo unspecified)", "Potency": "inactive"}, {"smiles": "CCCCCCCCCCCCCOS(=O)(=O)O", "Potency": "inactive"}, {"smiles": "CC(CCc1ccc(O)cc1)NCCc1ccc(O)c(O)c1", "note": "(stereo unspecified)", "Potency": "inactive"}, {"smiles": "COc1cc(NC(C)CCCN)c2ncccc2c1", "note": "(stereo unspecified)", "Potency": "inactive"}, {"smiles": "CCN(CC)CCOc1ccccc1C(=O)CCc1ccccc1", "Potency": "inactive"}]}]}
